According to PubChem BioAssay (EPA / NIEHS):
Records with an inconclusive call do not appear. Active and inactive are the calls of the source. Rule for the calls, unless noted: active = hit-call score of the fitted dose curve at least 0.9, where 1 is the maximum; inactive = score below 0.9.

What was measured:
[1] = CCTE_Deisenroth_5AR_NBTE_donor: CCTE's 5alpha-reductase NanoBRET Target Engagement Assay […], Deisenroth Lab (AID 2284319); conditions: actives raise or lower the signal
Procedure, shortened: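 In this secondary endpoint, donor luminescence from SRD5A2-NanoLuc in transfected HEK293T flags artifacts. Test chemical (10 nM - 29.9 uM) is present five hours, tracer the last two; mock-tracer wells run plate-matched; data fitted bidirectionally against DMSO.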

[2] = CCTE_Deisenroth_5AR_NBTE_acceptor: CCTE's 5alpha-reductase NanoBRET Target Engagement Assay - Autofluorescence Screen, Deisenroth Lab (AID 2284321); conditions: actives raise or lower the signal;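 note: compound fluorescence in the acceptor channel under 460 nm excitation flags autofluorescence artifacts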
Procedure, shortened: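 HEK293T cell-based NanoBRET assay read 5 h after dosing; this acceptor channel serves as an autofluorescence artifact screen. Chemicals at nominal 100 uM were scanned in three independent runs (n=3), excitation 460 nm. Fitting was bidirectional versus DMSO baseline.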

SRD5A2 (gene 6716) = assay: CCTE_Deisenroth_5AR_NBTE_ratio: CCTE's 5alpha-reductase NanoBRET Target Engagement Assay - Ratio, Deisenroth Lab (AID 2284322); conditions: actives raise or lower the signal
Procedure, shortened: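 HEK293T transiently expressing SRD5A2-NanoLuc; cells exposed to chemical (8-point, 10 nM - 29.9 uM) for 5 h total, testosterone tracer added for final 2 h. NanoBRET acceptor/donor ratio (650/460 nm), bidirectional fit vs DMSO.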

SERPINA7 (gene 6906) = assay: CCTE_GLTED_hTBG: CCTE's human Thyroxine-binding Globulin (TBG) Inhibition Assay, Great Lakes Toxicology and Ecology Division (GLTED) Lab (AID 2284343; active = hit-call score of the fitted dose curve at least 0.9, where 1 is the maximum;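 note: active chemicals lower fluorescence versus DMSO baseline by displacing probe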)
Procedure, shortened: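 Human TBG incubated 2 h with test chemical; displacement of ANSA probe read by fluorescence, 380 nm excitation/475 nm emission. Loss of signal relative to DMSO.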

[3] = IUF_NPC2-5_viability_120hr: Viability Assessment at 120 hours in the Leibniz Research Institute for Environmental Medicine (IUF) Neural Progenitor Cell Migration and Differentiation Assay (NPC2-5) (AID 2284312)
Procedure, shortened: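 Human fetal (GW 16-19) neural progenitor spheres of 0.3 mm were plated on poly-D-lysine/laminin in N2 differentiation medium and exposed from day 0 for 120 h, with half-medium refresh at day 3. Viability was read as alamar blue resazurin-to-resorufin fluorescence against DMSO.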

[4] = CCTE_Mundy_HCI_iCellGluta_NOG_NeuriteLength: CCTE's Neurite Outgrowth Assay in iCellGluta cells for Neurite Length, Mundy Lab (AID 2284318; active = hit-call score of the fitted dose curve at least 0.9, where 1 is the maximum)
Procedure, shortened: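 Automated high-content imaging of betaIII-tubulin (Alexa Fluor-488) and Hoechst-stained cells gave neurite length, normalized to the DMSO baseline.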

[5] = IUF_NPC1_cytotoxicity_72hr: Cytotoxicity Assessment at 72 hours in the Leibniz Research Institute for Environmental Medicine (IUF) Neural Progenitor Cell Proliferation Assay (NPC1) (AID 2284332; active = hit-call score of the fitted dose curve at least 0.9, where 1 is the maximum;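 note: rising LDH signal means more cytotoxicity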)
Procedure, shortened: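 Human fetal neural progenitor spheres (0.3 mm) in EGF/FGF proliferation medium, 37C, exposed 72 h without renewal. LDH release in supernatant read by resorufin fluorescence; gain of signal scored relative to dynamic range.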

[6] = CCTE_Mundy_HCI_iCellGluta_NOG_NeuronCount: CCTE's Neurite Outgrowth Assay in iCellGluta cells for Neuron Count, Mundy Lab (AID 2284340; active = hit-call score of the fitted dose curve at least 0.9, where 1 is the maximum;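 note: cells fixed about 48 h after compound addition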)
Procedure, shortened: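 Neuron count read by automated high-content imaging of Hoechst 33342 and betaIII-tubulin/Alexa Fluor-488 labelling in human iPSC glutamatergic neurons. Activity fitted relative to DMSO.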

[7] = CCTE_Mundy_HCI_iCellGluta_NOG_NeuriteCount: CCTE's Neurite Outgrowth Assay in iCellGluta cells for Neurite Count, Mundy Lab (AID 2284342; active = hit-call score of the fitted dose curve at least 0.9, where 1 is the maximum;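 note: chemical exposure about 48 hours starting 2 hours after plating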)
IYD (gene 389434) = assay: CCTE_GLTED_hIYD: CCTE's human Iodotyrosine Deiodinase (xIYD) Inhibition Assay, Great Lakes Toxicology and Ecology Division (GLTED) Lab (AID 2284317; active = hit-call score of the fitted dose curve at least 0.9, where 1 is the maximum;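 note: cell-free human IYD enzyme made in baculovirus insect cells; iodide freed from monoiodotyrosine measured by cerium arsenite color change at 420 nm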)
Procedure, shortened: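 hIYD: baculovirus-expressed human IYD deiodinated monoiodotyrosine for 3 h with test chemical; free iodide was measured by Sandell-Kolthoff absorbance at 420 nm and normalized to MNT and DMSO/NaOH controls.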

[8] = CCTE_Padilla_ZF_Score.Craniofacial: CCTE's 144 Hour Post-fertilization zebrafish Assay Score for Craniofacial Malformation, Padilla Lab (AID 2284405)
Procedure, shortened: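 Wild-type zebrafish embryos (with chorions), one per well in 10% Hanks', were dosed at 6–8 hpf in sealed plates and kept at 26C. They were rinsed at 5 dpf. At 6 dpf two blinded assessors scored craniofacial malformations by brightfield stereomicroscopy.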

[9] = CCTE_Padilla_ZF_Score.Edema: CCTE's 144 Hour Post-fertilization zebrafish Assay Score for Edema Malformation, Padilla Lab (AID 2284406)
Procedure, shortened: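 Wild-type zebrafish embryos, one per well in Hanks' solution, dosed at 6-8 hpf, sealed and reared at 26C on a 14:10 h cycle; rinsed on 5 dpf. At 6 dpf, blinded assessors scored edema by stereomicroscopy.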

[10] = CCTE_Padilla_ZF_Score.Spine: CCTE's 144 Hour Post-fertilization zebrafish Assay Score for Spine Malformation, Padilla Lab (AID 2284407)
Procedure, shortened: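 Wild-type zebrafish embryos, one per well in Hanks' solution, dosed at 6–8 hpf in sealed plates at 26C, 14:10 h light:dark; rinsed at 5 dpf. Two blinded assessors scored spinal defects by stereomicroscopy at 6 dpf; fitted versus DMSO.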

[11] = CCTE_Padilla_ZF_Score.Swim_bladder: CCTE's 144 Hour Post-fertilization zebrafish Assay Score for Swim Bladder Malformation, Padilla Lab (AID 2284408)
Procedure, shortened: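 Wild-type zebrafish embryos, one per well in 10% Hanks', dosed at 6–8 hpf, sealed, reared at 26C and rinsed at 5 dpf. Blinded assessors scored uninflated swim bladder by stereomicroscopy at 6 dpf, relative to DMSO.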

[12] = CCTE_Deisenroth_DEVTOX-GLR_legacy_CellCount: (Legacy) Viability Assessment in CCTE's DevTox GLR-Endo Assay, Deisenroth Lab (AID 2284331); conditions: actives raise or lower the signal
Procedure, shortened: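 Seed RUES2-GLR 24 h; differentiate 48 h, dosing at 0 and 24 h; fix, stain nuclei; image 5 fields/well; count nuclei. Conc. 1 nM - 200 uM, single technical replicate, n=4 experiments; bidirectional fit vs 0.2% DMSO.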

[13] = system: SRY-box transcription factor 2 (SOX2) Protein Expression, Deisenroth Lab, SOX2 (gene 6657); assay: CCTE_Deisenroth_DEVTOX-GLR_legacy_Sox2: (Legacy) CCTE's DevTox GLR-Endo Assay Evaluation of SRY-box transcription factor 2 (SOX2) Protein Expression, Deisenroth Lab (AID 2284346)
Procedure, shortened: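 RUES2-GLR human pluripotent cells seeded 24 h, then differentiated 48 h in defined media with two chemical doses 24 h apart (10-point, 1 nM–200 uM). Fixed, nuclear-stained, imaged; % Sox2+ cells (>5x BMAD over endoderm control median), DMSO-subtracted, fitted upward.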

TTR (gene 7276) = assay: CCTE_GLTED_hTTR_0.5uM: CCTE's human Transthyretin (hTTR) Inhibition Assay, with 0.5uM TTR, Great Lakes Toxicology and Ecology Division (GLTED) Lab (AID 2284320)
Procedure, shortened: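 Cell-free displacement assay in which human TTR at 0.5 uM was incubated with test chemical for 2 h. Displacement of the ANSA probe was read by fluorescence at 380 nm excitation/475 nm emission. Loss of signal was fitted in the positive direction versus DMSO.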

[14] = system: Brachyury (BRA) Protein Expression, Deisenroth Lab, TBXT (gene 6862); assay: CCTE_Deisenroth_DEVTOX-GLR_legacy_Bra: (Legacy) CCTE's DevTox GLR-Endo Assay Evaluation of Brachyury (BRA) Protein Expression, Deisenroth Lab (AID 2284329)
Procedure, shortened: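 RUES2-GLR human pluripotent cells differentiated 48 h with two 24-h-interval chemical exposures (1 nM - 200 uM, 10 points); fixed, nuclear-stained, imaged. Bra+ cell percentage (intensity 5x BMAD above pluripotent control median) fitted relative to 0.2% DMSO.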

[15] = system: SRY-box transcription factor 17 (SOX17) Protein Expression, Deisenroth Lab, SOX17 (gene 64321); assay: CCTE_Deisenroth_DEVTOX-GLR_legacy_Sox17: (Legacy) CCTE's DevTox GLR-Endo Assay Evaluation of SRY-box transcription factor 17 (SOX17) Protein Expression, Deisenroth Lab (AID 2284341); conditions: actives raise or lower the signal
Procedure, shortened: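 Using the RUES2-GLR line, compounds are tested as 10-point series during 48-h defined-media differentiation. Sox17 reporter fluorescence per cell determines positivity; endpoint is percentage positive, analysed bidirectionally versus DMSO baseline.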

O=S(=O)(O)c1cc(S(=O)(=O)O)c2c(N=Nc3ccccc3)c(O)ccc2c1
outcome [1]: inactive | outcome [2]: inactive | AC50 (SRD5A2 (gene 6716)): 10.9 µM (active) | AC50 (SERPINA7 (gene 6906)): 33.9 µM (active)

c1ccc2scnc2c1
outcome [3]: inactive | outcome [4]: inactive | outcome [5]: inactive | outcome [6]: inactive | outcome [7]: inactive

O=C1OC2(c3ccc(O)cc3Oc3cc(O)ccc32)c2ccccc21
outcome (IYD (gene 389434)): inactive | AC50 [1]: 3.88 µM (active) | outcome [2]: inactive | AC50 (SRD5A2 (gene 6716)): 10.3 µM (active)

CC(=O)C1=C(C)[C@@H]2C[C@@]3(C1)[C@H](C)CC[C@H]3C2(C)C
outcome [1]: inactive | outcome [2]: inactive | outcome (SRD5A2 (gene 6716)): inactive

CCCCCCCCCCCCOCCOS(=O)(=O)O
AC50 (IYD (gene 389434)): 76.7 µM (active) | AC50 [1]: 79 µM (active) | AC50 [2]: 78.4 µM (active) | AC50 (SRD5A2 (gene 6716)): 79.1 µM (active) | AC50 (SERPINA7 (gene 6906)): 50 µM (active)

C=C(C)C(=O)OCCC(F)(F)C(F)(F)C(F)(F)C(F)(F)C(F)(F)C(F)(F)C(F)(F)C(F)(F)F
outcome [8]: inactive | outcome [9]: inactive | outcome [10]: inactive | outcome [11]: inactive

O=c1cc(-c2ccc(O)cc2)oc2cc(O)cc(O)c12
AC50 (SERPINA7 (gene 6906)): 38.2 µM (active)

CC(C)Cc1ccc(C(C)C(=O)O)cc1 (configuration not stated)
outcome [3]: inactive | AC50 [4]: 15 µM (active) | outcome [12]: inactive | outcome [5]: inactive | outcome [6]: inactive | outcome [7]: inactive | outcome [13]: inactive

O=S(=O)(O)C(F)(F)C(F)(F)OC(F)(F)C(F)(F)F
AC50 (TTR (gene 7276)): 2.14 µM (active) | outcome [8]: inactive | outcome [9]: inactive | outcome [10]: inactive | outcome [11]: inactive

O=C(O)c1ccccc1O
outcome [14]: inactive | outcome [12]: inactive | outcome [15]: inactive | AC50 (SERPINA7 (gene 6906)): 50 µM (active) | outcome [13]: inactive

CCCCCCCCCCCCN1CCOCC1
AC50 (IYD (gene 389434)): 51 µM (active) | outcome [1]: inactive | outcome [2]: inactive | outcome (SRD5A2 (gene 6716)): inactive
